Results filed as inconclusive are left out. Values without a mark were called inactive. Calls of active or inactive are those of the source. The call rests on the fitted dose curve; in most records, active means well fitted curve in the direction sought with a large enough effect; inconclusive means small, poorly fitted or top-dose-only effect, or another doubt; inactive means no such curve, though single readings can be large; an effect the other way counts as inactive or inconclusive.

Assay [1] has as its target Rap guanine nucleotide exchange factor 3 (Homo sapiens) (UniProt O95398). Nature of the assay: Confirmatory qHTS for agonist of cAMP-regulated guanine nucleotide exchange factor 3 (EPAC1) (AID 1645881).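 Further: EPAC1 catalysed release of BODIPY-GDP from Rap1B seen as fluorescence loss; 100% = effect of cAMP agonist control; nearly all actives have a fitted effect of over 75% in size.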
The target in assay [2] is Rap guanine nucleotide exchange factor 4 (Homo sapiens) (UniProt Q8WZA2). Nature of the assay: Confirmatory qHTS for agonist of cAMP-regulated guanine nucleotide exchange factor 4 (EPAC2) (AID 1645884).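 Further: nucleotide exchange releases bodipy-GDP from Rap1 and this lowers its fluorescence; nearly all actives have a fitted effect of over 65% in size.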 Further: potency means the concentration at half of the fitted maximal effect. On activation: on the % scale 0 is the no-effect control and ±100 the full control effect. On the technique in general: In qHTS, concentration-response curves come from the screen itself.
Rap guanine nucleotide exchange factor 4 (Homo sapiens), sequence (Q8WZA2 whole entry, looked up): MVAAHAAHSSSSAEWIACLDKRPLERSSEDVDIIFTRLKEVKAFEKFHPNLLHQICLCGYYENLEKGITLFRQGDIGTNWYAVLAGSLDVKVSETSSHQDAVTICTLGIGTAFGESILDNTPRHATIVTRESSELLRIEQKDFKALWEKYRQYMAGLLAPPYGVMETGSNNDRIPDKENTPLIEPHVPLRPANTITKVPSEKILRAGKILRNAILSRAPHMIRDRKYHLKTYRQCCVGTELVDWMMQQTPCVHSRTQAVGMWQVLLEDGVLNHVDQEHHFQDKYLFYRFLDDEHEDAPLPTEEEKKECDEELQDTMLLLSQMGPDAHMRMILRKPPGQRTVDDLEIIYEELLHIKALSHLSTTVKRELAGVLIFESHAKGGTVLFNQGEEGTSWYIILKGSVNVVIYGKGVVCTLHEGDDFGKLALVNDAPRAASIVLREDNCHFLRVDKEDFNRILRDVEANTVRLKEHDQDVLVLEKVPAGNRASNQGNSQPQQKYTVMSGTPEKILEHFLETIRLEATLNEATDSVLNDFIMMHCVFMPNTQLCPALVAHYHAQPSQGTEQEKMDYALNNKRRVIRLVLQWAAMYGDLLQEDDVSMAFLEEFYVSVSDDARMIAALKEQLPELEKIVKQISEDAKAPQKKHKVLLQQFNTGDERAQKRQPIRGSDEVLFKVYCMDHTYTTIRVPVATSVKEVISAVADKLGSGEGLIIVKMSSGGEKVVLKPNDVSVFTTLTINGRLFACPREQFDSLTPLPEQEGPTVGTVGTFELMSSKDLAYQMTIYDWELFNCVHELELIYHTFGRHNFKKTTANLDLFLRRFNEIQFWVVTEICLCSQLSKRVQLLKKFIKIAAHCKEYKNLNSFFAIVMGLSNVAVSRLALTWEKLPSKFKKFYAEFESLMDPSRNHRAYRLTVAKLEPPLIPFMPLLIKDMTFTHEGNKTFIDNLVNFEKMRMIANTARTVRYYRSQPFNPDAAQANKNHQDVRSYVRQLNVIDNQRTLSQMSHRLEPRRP
For assay [3] the target is unchanged. Nature of the assay: Confirmatory qHTS for antagonist of cAMP-regulated guanine nucleotide exchange factor 4 (EPAC2) (AID 1645885). Further: nearly all actives have a fitted effect of over 25% in size. Further: potency means the concentration at half of the fitted maximal effect. On activity change, negative = inhibition: on the % scale 0 is the no-effect control and ±100 the full control effect.
The target in assay [4] is Rap guanine nucleotide exchange factor 3 (Homo sapiens) (UniProt O95398). Nature of the assay: Counterscreen qHTS for antagonist of cAMP-regulated guanine nucleotide exchange factor 3 (EPAC1) (AID 1645888).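 Further: fluorescence loss as bound BODIPY-GDP is released from Rap1B; % of control where 0% means no effect.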 The procedure, abridged:
(§1)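 Measured: fluorescence of BODIPY-GDP bound to Rap1B, which falls as exchange proceeds. Conditions include 50 uM competing GDP, 5 and 30 min reads, and a later cAMP challenge for antagonist detection.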

The target of assay [5] is Tumor susceptibility gene 101 protein (Homo sapiens) (UniProt Q99816). Nature of the assay: qHTS Assay for Iinhibitors of HIV-1 Budding by Blocking the Interaction of PTAP/TSG101: Hit Validation (AID 651600). Further: nearly all actives have a fitted effect of over 70% in size. Further: potency means the concentration at half of the fitted maximal effect. On activity change, negative = inhibition: on the % scale 0 is the no-effect control and ±100 the full control effect. The method in brief:
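Fluorescence polarization binding assay: Tsg101 binding domain (10 uM final) pre-dispensed with compounds, then FITC-labeled PTAP-motif peptide (50 nM final) added; 20 min at r.t. in HEPES pH 7.5 buffer with NaCl, Tween 20, EDTA, TCEP.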

Assay [6] addresses Rap guanine nucleotide exchange factor 3 (Homo sapiens) (UniProt O95398). Nature of the assay: Confirmatory qHTS for antagonist of cAMP-regulated guanine nucleotide exchange factor 3 (EPAC1) (AID 1645880).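 Further: plate controls were DMSO only for no effect and full effect of the ATA control for full effect; nearly all actives have a fitted effect of over 55% in size.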 The method in brief:
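Nucleotide exchange uses 100 nM EPAC1, 250 nM RAP1B-BODIPY-GDP and 50 uM GDP, with compounds in a concentration-titration series. After 5 min at room temperature, fluorescence (480 nm ex/540 nm em) is read every 5 min for 30 min. Data are normalized to control ATA and DMSO.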

The target is the same in assay [7]. Nature of the assay: Counterscreen qHTS for agonist of cAMP-regulated guanine nucleotide exchange factor 3 (EPAC1) (AID 1645889). Further: nearly all actives have a fitted effect of over 40% in size. Further: potency means the concentration at half of the fitted maximal effect. On activation: % of control where 0% means no effect. The procedure, abridged:
as §1

Tumor susceptibility gene 101 protein (Homo sapiens), sequence (Q99816 whole entry, looked up, the tested form may be a part): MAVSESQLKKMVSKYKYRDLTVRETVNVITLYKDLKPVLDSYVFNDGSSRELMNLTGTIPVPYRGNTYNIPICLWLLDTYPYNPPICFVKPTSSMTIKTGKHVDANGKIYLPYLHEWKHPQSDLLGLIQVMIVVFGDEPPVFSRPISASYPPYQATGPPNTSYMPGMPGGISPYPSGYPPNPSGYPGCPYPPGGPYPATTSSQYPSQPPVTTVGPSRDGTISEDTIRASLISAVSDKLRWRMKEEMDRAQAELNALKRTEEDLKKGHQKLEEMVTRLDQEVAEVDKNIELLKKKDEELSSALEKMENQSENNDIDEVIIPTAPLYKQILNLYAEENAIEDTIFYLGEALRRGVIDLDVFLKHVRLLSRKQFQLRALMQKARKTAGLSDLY
Rap guanine nucleotide exchange factor 3 (Homo sapiens), sequence (O95398 whole entry, looked up): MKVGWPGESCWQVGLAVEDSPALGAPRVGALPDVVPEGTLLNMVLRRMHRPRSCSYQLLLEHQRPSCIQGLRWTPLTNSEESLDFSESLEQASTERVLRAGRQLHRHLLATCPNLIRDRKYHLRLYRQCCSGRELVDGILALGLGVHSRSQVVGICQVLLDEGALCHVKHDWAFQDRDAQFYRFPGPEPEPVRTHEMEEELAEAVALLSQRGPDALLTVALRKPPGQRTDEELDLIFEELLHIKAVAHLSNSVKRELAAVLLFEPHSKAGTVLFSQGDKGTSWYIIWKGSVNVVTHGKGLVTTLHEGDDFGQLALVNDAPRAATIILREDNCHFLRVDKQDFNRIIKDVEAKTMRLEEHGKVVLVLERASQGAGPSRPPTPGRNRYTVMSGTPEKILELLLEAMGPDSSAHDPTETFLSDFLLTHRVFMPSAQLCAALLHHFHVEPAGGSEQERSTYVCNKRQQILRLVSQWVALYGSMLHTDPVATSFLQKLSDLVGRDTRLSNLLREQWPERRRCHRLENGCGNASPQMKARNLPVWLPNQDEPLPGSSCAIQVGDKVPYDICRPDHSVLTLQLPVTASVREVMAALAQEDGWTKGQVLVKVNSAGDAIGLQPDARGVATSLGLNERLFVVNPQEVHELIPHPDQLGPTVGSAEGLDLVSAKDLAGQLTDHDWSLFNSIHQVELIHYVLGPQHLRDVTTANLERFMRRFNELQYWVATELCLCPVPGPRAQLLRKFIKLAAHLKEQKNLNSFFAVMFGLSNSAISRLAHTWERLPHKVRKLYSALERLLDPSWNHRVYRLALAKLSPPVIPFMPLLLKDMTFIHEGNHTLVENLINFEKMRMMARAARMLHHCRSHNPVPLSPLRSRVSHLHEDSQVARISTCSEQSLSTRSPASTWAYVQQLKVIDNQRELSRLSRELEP

`Cc1ccc(OCCn2cccc2/C=C2/C(=O)NC(=O)N(Cc3ccco3)C2=O)cc1`: the Potency entry in assay [1], in assay [2] and in assay [3] was “inactive” in each case. Further, the outcome in assay [4] was inactive.
Regarding `Cc1cc(/C=C2\C(=O)NC(=O)N(Cc3ccccc3Cl)C2=O)c(C)n1-c1ccc(C(=O)O)cc1`, the Potency entry in assay [1] was “inactive”. Also, in assay [2], the activation was -9.15% [at 17.1 µM, percent relative to cAMP agonist control]. Further, the figures for the activity change, negative = inhibition in assay [3] and in assay [4] were -6.02% [at 12.7 µM] and 4.25% [at 30.8 µM], respectively.
As to `CCOC(=O)[C@]12Cc3cc(Cl)ccc3[C@H]1N(C(C)C)C(=O)c1ccccc12`, the Potency entry in assay [1] and in assay [2] was “inactive” each time. Moreover, the Potency in assay [3] is 21.3 µM (active). Moreover, the compound was called inactive in assay [4].
In the case of `Cc1ccc(-n2c(O)c(C=NCc3ccco3)c(=O)[nH]c2=S)cc1C`, the Potency result in assay [1], in assay [2] and in assay [3] was “inactive” each time. Besides, the compound was classed as inactive in assay [4].
With `O=C1NC(=O)N(Cc2ccccc2)C(=O)/C1=C\C=C\c1ccco1`, the Potency result in assay [1] is “inactive”. Also, in assay [2], the activation is 12.1% [at 17.1 µM, percent relative to cAMP agonist control]. The activity change, negative = inhibition was 2.97% [at 12.7 µM] in assay [3] and -17.1% [at 30.8 µM] in assay [4].
With `CCOC(=O)c1[nH]c2ccc(OC)cc2c1C(SCC(=O)O)c1ccc(C(F)(F)F)cc1` (stereo not given), the Potency entry in assay [1] was “inactive”. Also, in assay [2], the activation was 2.9% [at 17.1 µM, percent relative to cAMP agonist control]. Moreover, the figures for the activity change, negative = inhibition in assay [3] and in assay [4] were -9.73% [at 12.7 µM] and -0.779% [at 30.8 µM], respectively.
In the case of `Nc1ccc2ccc3cccc[n+]3c2c1`, the Potency in assay [5] is 4.11 µM (active); in assay [2], 100 µM (active); in assay [7] it was 39.8 µM (active). Also, the Potency result in assay [6] and in assay [3] was “inactive” each time.
For `CN1/C(=C\C=C2C(=O)NC(=S)NC2=O)C(C)(C)c2ccccc21`, the Potency entry in assay [5], in assay [6] and in assay [3] was “inactive” throughout. Also, in assay [2], the Potency was 100 µM (active). For the same compound, the compound was classed as inactive in assay [4].
In the case of `CCOC(=O)c1cc(CC)sc1/N=C/C1C(=O)NC(=S)NC1=O`, the Potency result in assay [6] is “inactive”. The activity change, negative = inhibition in assay [3] was -21.4% [at 12.7 µM]; in assay [4], -8.68% [at 30.8 µM].
Consider `Nc1ccc2nonc2c1[N+](=O)[O-]`, for which the Potency is 14.6 µM (active) in assay [5], 112 µM (active) in assay [2], 47.8 µM (active) in assay [3] and 63.1 µM (active) in assay [7]. The Potency entry in assay [6] was “inactive”. For the same compound, in assay [4], the call was inactive.
On to `Cc1cccc(CN2C(=O)CN=C(c3ccccc3)c3ccccc32)c1`, for which the Potency entry in assay [6] and in assay [2] was “inactive” in each case. Besides, the activity change, negative = inhibition in assay [3] is 15.3% [at 12.7 µM]. Besides, in assay [4], the call was inactive.
For `Cn1cccc1/C=C1/C(=O)NC(=O)N(Cc2ccc(F)cc2)C1=O`, the Potency result in assay [1], in assay [2] and in assay [3] was “inactive” throughout. For the same compound, the compound was called inactive in assay [4].
In the case of `O=c1[nH]c(=S)n(-c2ccccc2F)c(O)c1C=Nc1ccc(N2CCOCC2)cc1`, the Potency entry in assay [6] is “inactive”. The activation in assay [2] is 4.59% [at 17.1 µM, percent relative to cAMP agonist control]; in assay [7], 32% [at 30.8 µM]. The activity change, negative = inhibition in assay [3] was -15.3% [at 12.7 µM]; in assay [4], -4.47% [at 30.8 µM].
With `Cc1cc2ccccn2c1C(C[N+](=O)[O-])c1c(F)cccc1Cl` (stereo not given), the Potency entry in assay [1] and in assay [2] was “inactive” each time. The Potency in assay [3] is 15.1 µM (active). Moreover, in assay [4], the call was inactive.
